Bioassay records deposited in PubChem by National Center for Advancing Translational Sciences (NCATS).
A selection: hits, their analogues and other compounds. The true share with any hit is near 18%.
DT40 TDP1 no CPT: qHTS for Inhibitors of human tyrosyl-DNA phosphodiesterase 1 (TDP1): qHTS in cells in absence of CPT; Potency, µM (series often up to 46.2 µM), most hits filed as inhibitors; AID 686978, 2013; DT40 Tdp1-/- hTDP1 cells, no CPT, ATP luminescence, 48 h; actives 15% (n = 420,000); also: nearly all actives have a fitted effect of over 55% in size
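Compound effects on proliferation are scored in DT40 Tdp1-/-;hTDP1 cells in the absence of CPT. ATP levels (CellTiter-Glo luminescence) are recorded after a ≥48 hr, 37 °C incubation.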
DT40 TDP1 CPT: growth inhibition of DT40 Tdp1-/-;hTDP1 cells with camptothecin (screen for TDP1 inhibitors); AID 686979; chicken DT40 Tdp1-/-;hTDP1 cells + 20 nM CPT, ATP luminescence, 48 h; Potency, µM (highest dose often 46.2 µM), usual class: inhibitors; actives 12% (n = 420,000); also: nearly all actives have a fitted effect of over 55% in size
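Chicken DT40 Tdp1-/- cells stably complemented with human TDP1 were seeded at 400 cells/well in medium containing 20 nM camptothecin, exposed to pin-transferred compounds, and grown at 37 °C for at least 48 hr. Viability was read as ATP luminescence.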
RORgamma inh: blocks mouse ROR gamma transcriptional activity; P51450; Drosophila S2 Gal4-RORgamma UAS-luciferase reporter, 20 h; actives 5.4% (n = 310,000); Potency, µM (highest dose often 53.6 µM), hits mostly inhibitors; AID 2551; also: nearly all actives have a fitted effect of over 60% in size
Target sequence (P51450 whole entry, looked up, the tested form may be a part): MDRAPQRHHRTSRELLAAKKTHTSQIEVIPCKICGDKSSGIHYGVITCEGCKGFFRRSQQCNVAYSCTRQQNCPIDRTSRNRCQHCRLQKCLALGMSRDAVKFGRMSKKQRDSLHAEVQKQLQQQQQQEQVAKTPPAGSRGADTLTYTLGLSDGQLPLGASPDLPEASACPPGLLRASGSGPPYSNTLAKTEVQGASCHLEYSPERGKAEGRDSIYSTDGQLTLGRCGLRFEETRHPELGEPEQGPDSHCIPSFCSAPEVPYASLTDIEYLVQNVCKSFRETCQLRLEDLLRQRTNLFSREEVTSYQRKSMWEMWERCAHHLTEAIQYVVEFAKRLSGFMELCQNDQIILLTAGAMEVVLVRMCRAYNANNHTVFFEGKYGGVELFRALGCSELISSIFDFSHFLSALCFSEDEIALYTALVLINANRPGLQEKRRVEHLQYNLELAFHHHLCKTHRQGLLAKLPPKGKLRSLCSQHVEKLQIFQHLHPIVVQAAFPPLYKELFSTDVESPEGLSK
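ROR gamma transcriptional activity was tracked as Gal4-UAS luciferase output in stably transfected Drosophila Schneider cells, with compound added 1 hr before 700 uM copper sulfate induction and a 20 hr ambient-temperature incubation.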
Gal4-VP16 FLuc: inhibits Gal4-VP16 luciferase reporter, ROR gamma counter-screen; Drosophila S2 Gal4-VP16 UAS-luciferase, luminescence, 20 h; Potency, µM (series often up to 53.6 µM), hits mostly inhibitors; actives 3.5% (n = 310,000); AID 2546;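 also: Gal4-VP16 expression switched on by copper sulfate through the metallothionein promoter; nearly all actives have a fitted effect of over 50% in size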
IL1B secr inh: inflammasome signaling inhibition, IL-1 beta readout | THP-1 LPS/ATP IL-1B secretion, AlphaLISA, 16 h; hits give low values | activity change, % at 57.5 µM | actives 4.7% (n = 360,000) | AID 743279; in the data active = activity change below about -50%; inconclusive = mostly about -30% to -49%
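THP-1 cells pretreated 1 hr with compounds (up to 57.5 uM final), then stimulated with LPS (250 ng/mL final) plus ATP (1.25 mM final); secreted IL-1B measured by AlphaLISA after 16 hr, decreased signal indicating inhibition.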
LDHA block: LDHA (human) enzyme inhibition | AID 1347041 | activity change, % (values are at about 110 or 230 µM) | P00338 | actives 0.15% (n = 480,000) | purified LDHA, NADH/diaphorase-resazurin fluorescence; hits give low values; in the data active = activity change below about -30%; inconclusive = mostly about -25% to -30%
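Human LDH5 at 2 nM final in Tris HCl pH 7.4 with 0.06 mM NADH and 0.2 mM pyruvate, reacted 5 minutes at room temperature. Remaining NADH coupled via diaphorase/resazurin; resorufin fluorescence read at 0 and 20 minutes, normalized to enzyme-free and DMSO wells.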
Numbers stand for hits; 0 = inactive; ? = inconclusive; - = not tested or not shown; ! = repeats disagree; [ ] = dose if it differs, or a comment. Unless noted, calls follow the shape of the dose curve; as a rule, active = well fitted curve in the direction sought with a large enough effect; inconclusive = small, poorly fitted or top-dose-only effect, or another doubt; inactive = no such curve, though single readings can be large; an effect the other way counts as inactive or inconclusive.

SMILES	DT40 TDP1 no CPT	DT40 TDP1 CPT	RORgamma inh	Gal4-VP16 FLuc	IL1B secr inh	LDHA block
COc1cccc(C(O)c2ncc(-c3cccc4ccccc34)[nH]2)c1 (configuration not stated)	9.2µM	16.4µM	-	-	0	0
Cc1nn(Cc2cccc(C(=O)Nc3ccn(Cc4ccccc4F)n3)c2)c(C)c1[N+](=O)[O-]	?	23.1µM	0	0	0	0
COc1ccc(-c2nc(NC(C)=O)sc2-c2ccccc2)cc1	?	?	0	0	0	0
CSc1ncc(CN2CCc3c([nH]c4ccccc34)C2c2cccc(O)c2)cn1 (configuration not stated)	25.9µM	?	0	?	0	0
CN1CCN(c2nc(-c3ccccc3)nc3c2oc2ccccc23)CC1	?	?	0	0	0	0
CCOC(=O)Cc1ccc(Nc2nc(NC)nc3ccsc23)cc1	18.4µM	20.6µM	-	-	0	0
O=C(O)CCCC(=O)N1CCNCC1	-	-	-	-	-	0
Fc1ccc(NC(=S)Nc2ccc(Br)cc2)cc1	9.2µM	8.2µM	?	?	-93	0
CCOc1cc(C(=O)NCC2CCCO2)cc(OCC)c1OCC (configuration not stated)	0	0	0	0	0	0
COc1ccc(C2=NC(C(F)(F)F)(C(F)(F)F)c3c(n(C)c(=O)n(C)c3=O)N2)cc1	18µM	15µM	0	0	0	0
CCCCCOc1ccc(/C=C/C(=O)/C=C/c2ccc(OCCCCC)cc2)cc1	-	-	-	-	-	0
CCc1cc(C(=O)Nc2cc(Cl)ccc2Cl)no1	-	-	-	-	-	0
COCCCNCCCOc1ccc(Cl)cc1C(C)(C)C	18µM	12µM	?	?	-89	0
COc1ccc(C(=O)CC(=O)C(=O)Nc2ccc(C)c(C)c2)cc1	21µM	21µM	13µM	?	0	0
CCOC(=O)C1CCC(CNC(=O)Nc2c(NC)c3ccccc3oc2=O)CC1 (configuration not stated)	-	-	-	-	-	0
CC(C)c1nnc2ccc(N3CCCC(C(=O)O)C3)nn12 (configuration not stated)	-	-	-	-	-	0
COc1cc(/C=N/N=C2/NC(=O)C(c3ccccc3)S2)ccc1O (configuration not stated)	0	0	0	0	0	0
CCOC(=O)c1sc(NC(=O)Nc2ccccc2Cl)cc1C	15µM	23µM	?	?	0	0
COc1ccc(C(C)(NC(C)=O)c2nc(-c3ccccc3OC)cs2)cc1 (configuration not stated)	12µM	18µM	-	-	0	0
COc1ccc(C(=O)NCC(c2ccco2)N2CCc3ccccc3C2)c(OC)c1 (configuration not stated)	8.2µM	23.1µM	-	-	0	0
Cc1nc2sccn2c1-c1csc(Nc2ccccc2Cl)n1	-	-	-	-	-	0
CCN(c1ccccc1)c1nnc(NC(=O)Nc2ccccc2)s1	-	-	-	-	-	0
CCN(CC)C(=O)[C@H]1C[C@H](CC(=O)NCCc2ccccn2)C(=O)N2CCc3c([nH]c4ccc(Cl)cc34)[C@]12C	21µM	?	-	-	0	0
O=C(O)CNS(=O)(=O)c1cc(C(=O)O)ccc1C(=O)O	-	-	-	-	-	0
CC1CCc2c(sc3ncnc(NCCN4CCOCC4)c23)C1 (configuration not stated)	0	0	0	0	0	0
SMILES	DT40 TDP1 no CPT	DT40 TDP1 CPT	RORgamma inh	Gal4-VP16 FLuc	IL1B secr inh	LDHA block
CC(=O)OCC(=O)c1ccc2ccn(C(C)=O)c2c1	0	0	0	0	0	0
O=S(=O)(c1ccc(N2CCOCC2)cc1)N1CCOCC1	0	0	0	0	0	0
CCOc1ccc(CNc2ccc(N3CCCC3)cc2)cc1	8.2µM	9.2µM	?	0	0	0
O=C(CSc1nc2ccsc2c(=O)n1-c1cc(F)cc(F)c1)Nc1ccc2c(c1)OCCO2	-	-	-	-	-	0
COc1cc(NC(=O)Cn2c(C(=O)c3cccc(F)c3)nc3ccccc32)cc(OC)c1	-	-	-	-	-	0
Cc1cc(O)c(-c2cc(C(=O)NCCc3ccc(S(N)(=O)=O)cc3)[nH]n2)cc1C	?	0	0	0	0	0
O=[N+]([O-])c1cccc(-c2nnc3ccc4ccccc4n23)c1	13µM	16µM	0	0	0	0
CC(=O)c1cc(NC(=O)c2ccccc2)c(=O)oc1C	33µM	?	11µM	2.5µM	-102	0
O=C(CSc1nc2ccccc2c(=O)[nH]1)Nc1ccc(N2CCOCC2)cc1	0	16µM	0	?	0	0
O=C(NCc1ccc2c(c1)OCO2)c1ccc(-c2ccc(Cl)cc2)o1	0	0	0	0	0	0
COc1cccc(-n2c(SCC(=O)Nc3c(C)cc(C)cc3C)nc3c([nH]c4ccccc43)c2=O)c1	13µM	12µM	-	-	-	0
O=C(Cc1cccs1)Nc1ccc2c(c1)OCCCO2	-	-	-	-	-	0
O=C(Nc1nc2ccccc2n1CCN1CCOCC1)c1ccc(Cl)cc1	?	0	0.398µM	2.82µM	-	0
CC(C)(C)C(=O)N1CCN(Cc2ccco2)CC1	-	-	-	-	-	0
CC[N+](CC)(CC)CCCOC1CC(C)CCC1C(C)C (configuration not stated)	-	-	-	-	-	0
COc1ccc(C(CC(=O)NCc2ccccc2)N2Cc3ccccc3C2=O)cc1 (configuration not stated)	23.1µM	?	-	-	-	0
COc1cc2oc(=O)cc(-c3ccc(-c4ccc(N(C)C)cc4)cc3)c2c(OC)c1OC	?	?	?	0	0	0
CCN(CC)C(=O)C1CCN(S(=O)(=O)c2ccc3c(c2)CCCN3C(C)=O)CC1	?	23µM	-	-	-	0
Cc1ccc(NCC(=O)N/N=C\c2ccc[nH]2)cc1	0	0	6.3µM	?	0	0
CC(C)CNC(=O)COC(=O)c1c2c(nc3ccccc13)/C(=C\c1cccs1)CC2	21µM	?	-	-	0	0
C/C(=N\NC(=O)c1cccc2ccccc12)c1cccnc1	0	0	-	-	0	0
O=S(Cc1ccc(Cl)cc1)Cc1ccc(F)cc1Cl (configuration not stated)	-	-	-	-	-	0
CNCc1cc(C)n(-c2cc(S(=O)(=O)N3CCOCC3)ccc2N2CCCC2)c1C	?	?	-	-	0	0
Cn1c(/C=C/c2ccccc2)nc2ccccc21	16.4µM	?	10µM	7.08µM	0	0
CC1(C)CC(NC(=O)C2CCCN(c3ncnc4nc[nH]c34)C2)CC(C)(C)N1 (configuration not stated)	-	-	-	-	-	0
CCCN1CCC(N(C)C(=O)NCc2ccccc2F)CC1	-	-	-	-	-	0
COc1ccc(CCC(C)N2CCC(Oc3ccc(C(=O)N4CCCC4)cc3)CC2)cc1 (configuration not stated)	?	26µM	0	0	0	0
